# How the values were obtained:
# Assay in all cases: DAPPL (digital affinity profiling via proximity ligation, sequencing); 10 mM Tris-HCl pH 7.5, 50 mM NaCl, 1 mM DTT, 4% glycerol, room temperature, 30 min; GST-TFs on glutathione beads, 16-mer random dsDNA library, 0.1% formaldehyde crosslink after washing; high values mean tight binding
# FEV = biological target: T1, FEV (Homo sapiens, UniProt Q99581 1-238); conditions: protein: recombinant; tags: N-terminal GST; dsDNA, one strand shown
# T1 sequence: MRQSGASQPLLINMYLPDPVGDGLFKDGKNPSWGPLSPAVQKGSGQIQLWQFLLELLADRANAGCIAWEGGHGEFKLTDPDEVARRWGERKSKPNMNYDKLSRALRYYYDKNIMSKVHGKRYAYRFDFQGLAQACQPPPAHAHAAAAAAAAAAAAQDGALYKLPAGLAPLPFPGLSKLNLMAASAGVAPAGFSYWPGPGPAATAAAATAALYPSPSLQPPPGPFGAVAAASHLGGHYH
# Summary of the method: (§1)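 Binding signal is each hexamer's read frequency for a factor divided by its frequency in the tag-only sample. The factors were GST-fused human transcription factors from yeast, captured on glutathione beads, DNA-barcoded and pooled with that sample. Pools were incubated with 200 nmole of a random double-stranded 16-mer DNA library in Tris/NaCl/DTT/glycerol buffer at room temperature for 30 min, then washed, crosslinked with 0.1% formaldehyde, proximity-ligated with BsaI/T4 ligase (1 h, 37 °C), PCR-amplified and sequenced on an Illumina NextSeq500.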
# ETV5 = ETV5 (Homo sapiens, UniProt P41161 1-510); conditions: protein: recombinant; tags: N-terminal GST; dsDNA, one strand shown
# ETV5, sequence (P41161 whole entry): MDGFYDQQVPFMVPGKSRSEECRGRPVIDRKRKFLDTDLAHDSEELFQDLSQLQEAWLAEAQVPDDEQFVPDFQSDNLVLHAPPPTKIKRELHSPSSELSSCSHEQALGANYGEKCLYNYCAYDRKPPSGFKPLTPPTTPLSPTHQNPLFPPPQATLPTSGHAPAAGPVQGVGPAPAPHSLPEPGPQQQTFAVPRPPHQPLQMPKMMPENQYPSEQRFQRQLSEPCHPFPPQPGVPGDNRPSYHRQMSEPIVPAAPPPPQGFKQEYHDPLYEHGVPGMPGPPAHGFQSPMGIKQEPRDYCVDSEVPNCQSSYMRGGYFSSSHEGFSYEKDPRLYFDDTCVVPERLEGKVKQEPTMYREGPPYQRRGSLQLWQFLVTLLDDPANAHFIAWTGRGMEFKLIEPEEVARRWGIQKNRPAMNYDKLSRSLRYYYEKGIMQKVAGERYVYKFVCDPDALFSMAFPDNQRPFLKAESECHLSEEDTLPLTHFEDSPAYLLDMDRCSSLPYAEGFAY
# Summary of the method: as §1
# HSF1 = HSF1 (Homo sapiens, UniProt Q00613 1-529); conditions: protein: recombinant; tags: N-terminal GST; chain copies: 3; dsDNA, one strand shown
# HSF1, sequence (Q00613 whole entry): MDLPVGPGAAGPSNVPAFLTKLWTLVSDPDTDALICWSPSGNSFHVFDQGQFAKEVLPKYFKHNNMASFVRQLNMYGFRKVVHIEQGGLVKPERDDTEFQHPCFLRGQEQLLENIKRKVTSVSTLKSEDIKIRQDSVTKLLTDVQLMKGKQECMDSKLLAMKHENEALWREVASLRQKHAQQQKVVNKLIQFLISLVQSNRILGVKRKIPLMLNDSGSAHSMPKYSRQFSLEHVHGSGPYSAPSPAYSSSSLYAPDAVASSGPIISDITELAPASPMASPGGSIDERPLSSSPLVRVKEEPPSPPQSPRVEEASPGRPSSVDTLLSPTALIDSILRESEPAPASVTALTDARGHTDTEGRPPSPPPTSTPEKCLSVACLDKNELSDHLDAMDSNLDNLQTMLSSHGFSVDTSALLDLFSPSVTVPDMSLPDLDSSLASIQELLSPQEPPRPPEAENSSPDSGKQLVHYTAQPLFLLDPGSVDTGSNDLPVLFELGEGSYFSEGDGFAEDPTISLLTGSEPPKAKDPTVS
# Summary of the method: as §1
# SPIC = biological target: T2, SPIC (Homo sapiens, UniProt Q8N5J4 1-248); conditions: protein: recombinant; tags: N-terminal GST; dsDNA, one strand shown
# T2 sequence: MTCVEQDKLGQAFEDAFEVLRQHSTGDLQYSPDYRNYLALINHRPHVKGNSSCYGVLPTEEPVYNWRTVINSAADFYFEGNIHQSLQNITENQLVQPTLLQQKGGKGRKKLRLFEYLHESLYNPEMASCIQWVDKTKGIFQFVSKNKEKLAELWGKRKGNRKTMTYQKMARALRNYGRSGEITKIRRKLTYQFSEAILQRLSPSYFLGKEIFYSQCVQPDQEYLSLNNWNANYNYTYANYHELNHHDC
# Summary of the method: as §1
# ELF4 = ELF4 (Homo sapiens, UniProt Q99607 1-663); conditions: protein: recombinant; tags: N-terminal GST; dsDNA, one strand shown
# ELF4, sequence (Q99607 whole entry): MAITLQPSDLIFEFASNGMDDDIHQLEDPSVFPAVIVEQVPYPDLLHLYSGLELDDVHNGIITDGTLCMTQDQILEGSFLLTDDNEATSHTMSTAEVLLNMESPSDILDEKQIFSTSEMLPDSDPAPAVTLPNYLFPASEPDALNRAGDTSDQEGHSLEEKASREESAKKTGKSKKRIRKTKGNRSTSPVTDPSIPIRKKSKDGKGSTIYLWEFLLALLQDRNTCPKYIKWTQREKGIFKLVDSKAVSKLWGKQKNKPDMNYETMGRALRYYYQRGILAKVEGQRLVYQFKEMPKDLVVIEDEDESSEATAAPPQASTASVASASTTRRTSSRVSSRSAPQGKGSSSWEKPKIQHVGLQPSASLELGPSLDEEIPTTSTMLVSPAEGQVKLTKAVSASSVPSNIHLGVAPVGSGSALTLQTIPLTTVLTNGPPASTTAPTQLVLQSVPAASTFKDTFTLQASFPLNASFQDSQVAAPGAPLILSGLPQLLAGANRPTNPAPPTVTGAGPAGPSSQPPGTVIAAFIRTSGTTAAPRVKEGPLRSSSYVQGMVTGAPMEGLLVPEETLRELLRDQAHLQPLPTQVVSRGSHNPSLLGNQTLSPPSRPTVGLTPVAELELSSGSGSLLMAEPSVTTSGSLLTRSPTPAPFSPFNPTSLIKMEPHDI
# Summary of the method: as §1
# ELK4 = biological target: T3, ELK4 (Homo sapiens, UniProt P28324-2 1-405); conditions: protein: recombinant; tags: N-terminal GST; dsDNA, one strand shown
# T3 sequence: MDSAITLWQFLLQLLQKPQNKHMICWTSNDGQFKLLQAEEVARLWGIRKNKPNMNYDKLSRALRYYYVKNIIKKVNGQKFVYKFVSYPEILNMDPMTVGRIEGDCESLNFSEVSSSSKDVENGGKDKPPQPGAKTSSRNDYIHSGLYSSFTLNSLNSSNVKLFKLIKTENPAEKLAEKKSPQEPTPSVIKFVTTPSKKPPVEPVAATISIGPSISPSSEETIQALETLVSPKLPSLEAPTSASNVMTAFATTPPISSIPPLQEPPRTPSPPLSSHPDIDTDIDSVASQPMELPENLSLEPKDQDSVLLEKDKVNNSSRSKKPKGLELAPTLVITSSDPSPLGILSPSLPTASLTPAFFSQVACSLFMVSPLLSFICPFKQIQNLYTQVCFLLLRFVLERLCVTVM
# Summary of the method: as §1
# ETV2 = biological target: T4, ETV2 (Homo sapiens, UniProt O00321 1-342); conditions: protein: recombinant; tags: N-terminal GST; dsDNA, one strand shown
# T4 sequence: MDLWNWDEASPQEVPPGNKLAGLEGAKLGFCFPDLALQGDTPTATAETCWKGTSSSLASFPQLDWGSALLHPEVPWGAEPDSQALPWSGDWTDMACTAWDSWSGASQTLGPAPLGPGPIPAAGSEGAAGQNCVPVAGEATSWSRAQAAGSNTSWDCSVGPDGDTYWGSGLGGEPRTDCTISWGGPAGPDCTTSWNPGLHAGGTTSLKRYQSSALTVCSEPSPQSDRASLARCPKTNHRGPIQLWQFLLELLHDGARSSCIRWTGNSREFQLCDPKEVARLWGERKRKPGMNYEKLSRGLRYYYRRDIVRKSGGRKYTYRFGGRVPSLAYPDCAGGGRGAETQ
# Summary of the method: as §1
# ELF3 = biological target: T5, ELF3 (Homo sapiens, UniProt P78545 1-371); conditions: protein: recombinant; tags: N-terminal GST; dsDNA, one strand shown
# T5 sequence: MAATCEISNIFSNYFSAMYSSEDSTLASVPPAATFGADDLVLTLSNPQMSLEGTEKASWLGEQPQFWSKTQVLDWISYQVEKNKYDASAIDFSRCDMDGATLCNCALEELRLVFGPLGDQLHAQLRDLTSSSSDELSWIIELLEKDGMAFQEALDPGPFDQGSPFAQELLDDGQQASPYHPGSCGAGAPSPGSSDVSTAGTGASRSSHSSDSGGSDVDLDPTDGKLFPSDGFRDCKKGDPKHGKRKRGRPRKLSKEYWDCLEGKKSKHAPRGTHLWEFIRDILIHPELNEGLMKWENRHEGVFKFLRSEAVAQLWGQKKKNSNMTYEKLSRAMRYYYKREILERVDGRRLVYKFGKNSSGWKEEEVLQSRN
# Summary of the method: as §1
# CRX = CRX (Homo sapiens, UniProt O43186 1-299); conditions: protein: recombinant; tags: N-terminal GST; dsDNA, one strand shown
# CRX, sequence (O43186 whole entry): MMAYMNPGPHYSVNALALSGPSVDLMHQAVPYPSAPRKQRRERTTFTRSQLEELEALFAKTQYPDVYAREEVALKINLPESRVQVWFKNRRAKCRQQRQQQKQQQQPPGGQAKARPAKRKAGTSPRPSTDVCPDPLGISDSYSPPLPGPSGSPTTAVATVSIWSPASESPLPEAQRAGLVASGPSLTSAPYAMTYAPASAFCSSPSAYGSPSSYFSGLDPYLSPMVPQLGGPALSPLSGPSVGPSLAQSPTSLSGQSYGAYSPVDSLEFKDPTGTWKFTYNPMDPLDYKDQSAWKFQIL
# Summary of the method: as §1
sequence,measurement,setting,value
AATACG,binding signal,FEV,"1.19 fold enrichment (6-mer frequency, TF over GST control)"
same,binding signal,ETV5,"1.27 fold enrichment (6-mer frequency, TF over GST control)"
same,binding signal,HSF1,"1.26 fold enrichment (6-mer frequency, TF over GST control)"
same,binding signal,SPIC,"1.17 fold enrichment (6-mer frequency, TF over GST control)"
same,binding signal,ELF4,"1.29 fold enrichment (6-mer frequency, TF over GST control)"
same,binding signal,ELK4,"1.02 fold enrichment (6-mer frequency, TF over GST control)"
same,binding signal,ETV2,"1.19 fold enrichment (6-mer frequency, TF over GST control)"
same,binding signal,ELF3,"1.24 fold enrichment (6-mer frequency, TF over GST control)"
same,binding signal,CRX,"1.36 fold enrichment (6-mer frequency, TF over GST control)"
